# Screens deposited in PubChem BioAssay by The Scripps Research Institute Molecular Screening Center.
# Hits are enriched below; roughly 1.6% of the tested compounds scored in any of these assays.
# HTR5A ag ctr = activates human HTR5A in OPRM1-OPRD1 agonist counter-screen; P47898; HTR5A agonist assay, luminescence, cell-based; activation, % at 9.3 µM; 340,000 compounds, 0.61% hits; in the data active = activation mostly above about 9.5%, no sharp cut-off; inactive = mostly below about 7.6%;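 also: 0% = cells with vehicle only and 100% = reference agonist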
# OPRM1-OPRD1 ag = OPRM1-OPRD1 heterodimerization agonism. cells, luminescence. activation, % at 9.3 µM. 340,000 compounds, 0.3% hits; in the data active = activation above about 18%;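 also: 0% = vehicle-treated cells and 100% = reference agonist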
# HTR5A inv ag = HTR5A inverse agonism, opioid heterodimer counter-screen; HTR5A cell line, luminescence; P47898; 340,000 compounds, 0.083% hits; inhibition, % at 9.3 µM; in the data active = inhibition mostly above about 23%, no sharp cut-off; inactive = mostly below about 18%;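 also: 0% = cells with DMSO and 100% = no-cell wells with DMSO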
# HTR2A ag = agonists of mouse serotonin 5-HT2A receptor (HTR2A) | P35363 | CHO-K1 mHTR2A beta-arrestin complementation, luminescence; percent of 30 µM serotonin response | activation, % at 7.6 µM | 360,000 compounds, 0.66% hits | AID 624169;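 active = activation above a run cutoff, the mean activation of all tested compounds plus 3 SD, cut at about 14% in these data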;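 also: 0% = plate median of compound wells and 100% = 30 µM serotonin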
# Target sequence (P35363 whole entry, looked up): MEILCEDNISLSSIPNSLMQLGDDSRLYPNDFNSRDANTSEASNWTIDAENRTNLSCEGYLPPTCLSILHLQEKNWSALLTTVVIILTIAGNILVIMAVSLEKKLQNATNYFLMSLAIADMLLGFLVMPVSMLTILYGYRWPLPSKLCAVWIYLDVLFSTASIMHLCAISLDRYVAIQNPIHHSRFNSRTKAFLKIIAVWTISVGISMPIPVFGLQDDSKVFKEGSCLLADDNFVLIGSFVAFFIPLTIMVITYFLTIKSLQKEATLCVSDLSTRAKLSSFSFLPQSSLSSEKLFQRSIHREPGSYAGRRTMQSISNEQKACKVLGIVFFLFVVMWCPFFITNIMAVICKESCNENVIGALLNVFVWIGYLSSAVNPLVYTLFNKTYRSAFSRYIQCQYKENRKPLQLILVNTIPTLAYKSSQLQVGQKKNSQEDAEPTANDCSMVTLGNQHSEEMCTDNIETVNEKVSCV
# OPRM1-OPRD1 inv = inverse agonists of human mu-delta opioid receptor heterodimerization; AID 504357; cell-based MOR-DOR heterodimer luminescence, inverse agonism; P35372+P41143; inhibition, % at 9.3 µM; 340,000 compounds, 0.21% hits; in the data active = inhibition above about 22%, passing the limit was not always enough;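 also: 0% = cells with DMSO and 100% = wells without cells with DMSO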
# Numbers without * were called inactive; i = inactive; . = no result shown.
SMILES,HTR5A ag ctr,OPRM1-OPRD1 ag,HTR5A inv ag,HTR2A ag,OPRM1-OPRD1 inv
COc1cc(/C=C/C(=O)OCC(=O)N2CCCc3ccccc32)ccc1O,-1,-1,6,1,7
O=C(NCCc1ccncc1)Nc1ccccc1,13*,-3,-5,-2,13
N#CC1=C(SCC(=O)Nc2cccc3cccnc23)NC(=O)C(C#N)C12CCCCC2 (stereo not drawn),6,0,-34,16*,0
O=C(N/N=C/C1C(c2ccccc2)C1(Cl)Cl)c1cccc(Br)c1 (stereo not drawn),11*,-1,-7,-7,5
COc1ccccc1-c1cn[nH]c1-c1ccc(OCc2ccccc2)cc1O,12*,11,-38,-2,-58
Cc1c(Cl)cccc1NC(=S)N(Cc1cccnc1)Cc1ccccc1Cl,-1,-1,0,1,5
N#CC(C#N)=C1C=CC=CN1/C(=C\c1ccco1)C(=O)c1ccc(-c2ccccc2)cc1,-4,-3,6,0,15
CCOc1cc(N2CCOCC2)c(OCC)cc1NC(=O)CN1CCC(Cc2ccccc2)CC1,12*,0,-32,0,2
COc1ccc(C2c3c(-c4ccccc4O)n[nH]c3C(=O)N2Cc2ccco2)cc1OC (stereo not drawn),-5,-1,17,-1,7
CCOc1ccc(-c2c(C(=O)N/N=C/c3ccc(C)o3)nnn2-c2nonc2N)cc1,0,-3,0,1,17
COC(=O)CCCC1=CC2=CC(=O)C(C)(OC(=O)c3cccs3)C(=O)C2=CN1CCCCO (stereo not drawn),12*,4,-23,3,-20
O=C(Nc1cccc(S(=O)(=O)N2CCCCC2)c1)c1ccc(S(=O)(=O)C(F)F)cc1,12*,0,-4,0,-1
CCN1CCN(CCC(=O)Nc2cc(OC)cc(OC)c2)CC1,9.2*,-3,-34,-4,12
Clc1ccc2c(-c3ccccc3)nc(-c3cccs3)nc2c1,.,.,.,-2,.
COC(=O)C(Cc1ccc(O)cc1)NC(=O)C1CCN(S(=O)(=O)c2ccc(C)cc2)CC1 (stereo not drawn),-3,1,-9,1,-5
COc1cc([C@H]2c3[nH]c4ccccc4c3C[C@H]3C(=O)N4[C@@H](c5cc(OC)c(OC)c(OC)c5)c5[nH]c6ccccc6c5C[C@H]4C(=O)N23)cc(OC)c1OC,10,21*,-28,6,-128
CC(C)c1ccc(/C=C/C(=O)Nc2nc3ccc([N+](=O)[O-])cc3s2)cc1,2,-1,-15,1,5
S=C(NCc1cccnc1)Nc1ccc(Cl)cc1,4,-4,-12,-5,21
C=CCOc1ccc(/C=N/NC(=O)c2c(C)nc3ccc(Cl)cn23)cc1,11*,15,-40,-8,-70
Cc1ccc2nc(Nc3ccc(Cl)cc3)c3nncn3c2c1,-2,0,8,6,0
CC(=O)c1sc(NC(=O)CSC(C)C(=O)Nc2cc(C)on2)nc1-c1ccccc1 (stereo not drawn),-2,-3,4,0,15
CC1(C)CC(=O)c2c(oc3ccc(NS(=O)(=O)c4cccc5cccnc45)cc23)C1,12,0,-1,-1,0
COc1cccc(CNC(=O)C(=O)NCC2CCCO2)c1 (stereo not drawn),14*,2,-30,-4,-11
Cc1ccc(S(=O)(=O)/N=C2\C=C(Nc3cccc(C(=O)O)c3)C(=O)c3ccccc32)c(C)c1,-1,9,3,0,-48
Cc1ccc(CN2C(=O)C(Cc3ccccc3)Nc3ncnc(N4CCN(c5ccccc5)CC4)c32)cc1 (stereo not drawn),-22,-9,55*,-31,51*
SMILES,HTR5A ag ctr,OPRM1-OPRD1 ag,HTR5A inv ag,HTR2A ag,OPRM1-OPRD1 inv
CCOC(=O)c1csc(NC(=O)c2ccc(S(=O)(=O)N(CC)CC)cc2)n1,12*,1,-26,0,-6
CCC(NC(=O)Nc1nnc(C(F)(F)F)s1)(C(F)(F)F)C(F)(F)F,12*,2,-37,4,-14
Cc1ccc(CNC(=O)C2CCN(S(=O)(=O)c3ccc4c(c3)CC(C)N4C(=O)C3CCC3)CC2)o1 (stereo not drawn),11*,-2,-6,0,11
CCN1CCCC1CNS(=O)(=O)c1ccc(Cl)c(C(F)(F)F)c1 (stereo not drawn),13*,-3,22,-3,14
O=CC1=C(c2ccccc2)Oc2ccccc2O1,11*,6,-42,7,-29
O=C(c1ccc2c(c1)OCCO2)C1CCN(C(=O)Nc2ccc(F)cc2)CC1,-4,1,-10,4,-9
CCCNC(=O)[C@H]1N2C(=O)c3c(ccc(OC)c3OC)C2SC1(C)C (stereo partly drawn),0,-2,0,8,9
Cc1cccc(Oc2coc3cc(OC(=O)c4cncc(Br)c4)ccc3c2=O)c1,-1,4,8,1,-18
Cc1cc2occ(CC(=O)NC3(C)CCS(=O)(=O)C3)c2cc1C (stereo not drawn),1,-2,-12,10,12
O=C(OCC(=O)c1ccc[nH]1)c1ccccc1,-1,-1,-28,3,8
COCCN1C=C2C(=O)C(C)(OC(=O)c3cccs3)C(=O)C=C2C=C1CCCC(=O)OC (stereo not drawn),14*,0,3,3,2
CN(CCc1ccccn1)C(=O)CCC1CCCN(C(=O)c2ccsc2)C1 (stereo not drawn),5,0,-14,5,-2
C=CCNC(=S)N/N=C(\C)c1ccccn1,-5,-7,13,-1,35*
COc1ccc(/C=N/NC(=O)C(C)Sc2ccccn2)cc1[N+](=O)[O-] (stereo not drawn),11*,-3,22,-3,16
O=C(CN1CC(c2ccccc2)CC1=O)Nc1ccc2c(c1)OCO2 (stereo not drawn),14*,0,-36,2,0
CN(CC(=O)Nc1c(Cl)cccc1Cl)C(=O)c1ccc(-n2cncn2)c([N+](=O)[O-])c1,11*,1,-31,-14,-5
COc1ccccc1C(c1nnnn1C(C)(C)C)N1CCCc2ccccc21 (stereo not drawn),13*,1,-26,3,-6
Cc1ccc(C(=O)C(C)OC(=O)Cn2[nH]c(=O)c3ccccc3c2=O)cc1C (stereo not drawn),12*,-3,-45,-3,16
COc1ccc(COC(=O)c2ccc(S(=O)(=O)N3CCC(C)CC3)cc2)cc1,3,0,-12,0,-3
Cc1ccc(C(=O)NNc2cc(=O)n(C)c(=O)n2C)cc1C,0,-6,1,-1,29
N#Cc1c(C(F)(F)F)cc(-c2ccccc2Cl)[nH]c1=O,12*,1,-20,6,-5
COc1ccc(CN(C)C[C@H]2OCCCC[C@H](C)Oc3ccc(NC(=O)CCC(F)(F)F)cc3C(=O)N([C@@H](C)CO)C[C@@H]2C)cc1,.,.,.,4,.
Cc1nc2c(C(=O)N3CCOCC3)cnn2c(C)c1Cc1ccc(Cl)cc1,12*,4,-18,4,-20
CN(CC(=O)Nc1ccccc1C(F)(F)F)C(=O)CSc1nnc(N)s1,2,-4,-8,-3,20
N#Cc1ccccc1N1CCN(C(=O)c2ccc(NC(=O)c3ccc(Br)o3)cc2)CC1,0,-2,4,-1,12
